# Reference: PubChem BioAssay AID1948 (National Center for Advancing Translational Sciences (NCATS), 2009)
# About 20 (0.02%) of roughly 110,000 compounds were called active. Another 2% or so got no clear call; they are omitted. The call rests on the fitted dose curve; in most records, active means well fitted activation curve with a large enough effect; inconclusive means small, poorly fitted or top-dose-only effect; inactive means no such curve, though single readings can be large or run the other way. For the sample, actives were picked, then their nearest neighbours and some compounds at random.
# Assay: qHTS Assay for Compounds that Induce Erasure of Genomic Imprints;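 on activity change, positive = activation: 0% = negative control wells on the plate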
# Conditions: mouse ES Peg3-LacZ reporter, beta-gal luminescence, 40 h; series mostly up to 10.9 µM; activity change, positive = activation: at the top concentration
# Excerpt: qHTS Assay for Compounds that Induce Erasure of Genomic Imprints NIH Chemical Genomics Center [NCGC] NIH Molecular Libraries Screening Centers Network [MLSCN] Assay Submitter (PI): JEFFRIES, SEAN, NCGC, University of Cambridge NCGC Peg3 Imprinting Assay Overview Genomic imprinting is the epigenetic process whereby genes are expressed in a parent of origin fashion. […] Unlike some forms of epigenetic silencing that can be overcome by overexpression of transcription factors, genomic imprinting stably represses the expression of one allele despite potentially high levels of expression from the other allele. […] During mouse embryonic day 11.5 imprints are erased in PGCs so that sex specific imprints can be reestablished during gametogenesis. Embryonic germ (EG) cells can be derived from developing PGCs at embryonic day 11.5 and these cells often lack genomic imprints. […] Embryonic stem (ES) cells are a cell type similar to EG cells in phenotype and transcriptional profile, yet ES cells maintain genomic imprints. This similarity between ES and EG cells prompted us to use ES cells to look for factors which could induce imprint erasure. To investigate the stability of genomic imprinting, ES cells were derived from mice with an insertion of a LacZ-Neomycin reporter construct in the Peg3 locus. Peg3 is an imprinted locus where gene expression is restricted to the paternal allele. […] Using LacZ expression we are able to monitor the state of the Peg3 imprint. In order to dissect the mechanisms involved in imprint erasure using a forward chemical genetics approach we developed a cell based phenotype assay using an endogenous silence imprinted locus. This assay utilizes maternally inherited Peg3LacZ-Neo ES cells by monitoring the LacZ expression from the normally silent Peg3 allele. To facilitate screening, high-density feeder-free ES cell culture has been optimized so that ES cells can be grown in 1536 for over four days without feeding or washes. The assay uses a luminescence based read out for LacZ activity and is a homogenous assay optimal for HTS.
# NCGC Peg3 Imprinting Assay Protocol Summary ES cell lines were derived from blastocysts taken from Peg3LacZ-Neo x129 matings. Lines were sexed and genotyped for the Peg3LacZ-Neo allele. Female cells carrying the reporter allele were used in this study. Cells were derived on a layer of mouse embryonic fibroblasts and passaged multiple times before switching to feeder free culture. Cells were maintained feeder free on gelatin coated dishes in DMEM/F12 media supplemented with 15% FBS, 2mM L-glutamine, 100 units/ml penicillin, 100ug/ml streptomycin, 0.1mM MEM nonessential amino acids, 1mM sodium pyruvate, 0.1% sodium bicarbonate, 0.1mM 2-Mercaptoethanol, and 400 units/ml leukemia inhibitory factor (LIF) at 37C with 5% CO2. The assay was performed in 1536-well format. A single luminescence read was taken at the end of the assay and the data was normalized by plate to internal negative controls. Maximum efficacy and AC50 values were calculated from dose-response data using the standard Hill equation. 1536 well plates were filled with 0.5ul of 0.1% gelatin per well, spun down and incubated for at least 30 min at 37C. The ES cells were then trypsini Peg3 1536-well assay protocol: (1)Plate 0.5ul/well 0.1% gelatin in white tissue culture treated 1536-well plates, spin and incubate at 37C for at least 30 min. (2)Add 5ul/well (300 cells) of ES cell suspension from freshly trypsinized cells and incubate at 37C, 5% CO2 for 40 hours. (3)Add 5ul/well of freshly prepared BetaGlo solution and incubate at room temperature for 5 minutes. (4)Read luminescence on the ViewLux plate reader. Keywords Genomic Imprinting, Germ Cells, Embryonic Stem Cell, DNA Methylation, Peg3, qHTS, NIH roadmap, NCGC
# Potency means the concentration at half of the fitted maximal effect.
Compound,"activity change, positive = activation",Potency
Cc1nc2cnc(Nc3ccccc3)nc2n(Cc2ccc(F)cc2)c1=O,,3.16 µM (active)
COc1cc(NC(=O)CCNC(=O)Cn2ccc3ccccc3c2=O)cc(OC)c1OC,-5.74% (inactive),
Cc1nc2cnc(Nc3ccccc3)nc2n(C[C@H]2CCCO2)c1=O,-2.6% [at 60.7 µM] (inactive),
Cc1oc2ncn(CC(C)C)c(=O)c2c1C(=O)N1CCN(c2ccccc2F)CC1,19.9% (inactive),
COc1ccc(CNC(=O)c2cc3c(=O)[nH]c4ccccc4c3s2)cc1,14.7% (inactive),
Cc1ccc(C(=O)NCCSc2c(C)[nH]c3ccccc23)cc1C,-7.06% (inactive),
CN1c2ccc(Cl)cc2-c2nc(SCC(=O)Nc3cc(F)ccc3F)ncc2S1(=O)=O,-6.64% (inactive),
CCOc1ccc(CCNC(=O)Cn2nc(CC)n3c(cc4sc(CC)cc43)c2=O)cc1OCC,4.59% (inactive),
CC(=O)Nc1ccc(S(=O)(=O)NCC2CCC(C(=O)NCCc3ccccc3)CC2)cc1 (stereo not drawn),-11% (inactive),
Cc1ccc(C)c(N2CCN(C(c3ccccc3)c3nnc(-c4ccccc4)o3)CC2)c1 (stereo not drawn),-8.5% (inactive),
O=C(CSc1nc(=O)n(Cc2cccnc2)c2c1CCC2)Nc1ccc(F)cc1F,19.5% (inactive),
Cn1nnnc1SCCCNCc1cccc(OCc2ccc(Cl)cc2)c1,-17.5% (inactive),
Cc1ccc(OCCSc2nc(C)c(Cc3ccccc3)c(=O)[nH]2)cc1,-7.4% (inactive),
CCC(=O)Nc1c(C(=O)N2CCN(c3ccc(F)cc3)CC2)oc2ccccc12,-6.14% (inactive),
Cc1cccn2c(=O)c(C(=O)NC(C)c3ccccc3)cnc12 (stereo not drawn),-15.7% (inactive),
CCC(=O)N1CCc2cc(S(=O)(=O)NC(C(=O)Nc3ccc(C(C)=O)cc3)C(C)C)ccc21 (stereo not drawn),-8.36% (inactive),
CN(Cc1ccccc1)S(=O)(=O)c1ccc(F)c(C(=O)Nc2cccc(Cl)c2Cl)c1,-33.7% (inactive),
CCOc1ccc(CNC(=O)C2CCCN(c3nnc(C)c4c(C)n(-c5ccccc5)nc34)C2)cc1 (stereo not drawn),-17.4% (inactive),
Cc1cccc(CC(=O)Nc2cccc(-c3cn4cccnc4n3)c2)c1,27.8% (inactive),
Cc1nc2ccn(Cc3cccnc3)c(=O)c2cc1C(=O)N1CCN(c2ccccc2F)CC1,-12.9% (inactive),
Cn1cc(S(=O)(=O)N2CCCCCC2)cc1C(=O)N1CCN(c2ccc(F)cc2)CC1,-9.82% (inactive),
Cc1ccc(S(=O)(=O)N2CCC(Oc3ccc(-n4cnnn4)cc3)CC2)cc1,-8.14% (inactive),
CCCN(C(=O)Cn1cc(S(=O)(=O)N2CCN(c3ccccc3F)CC2)c2ccccc2c1=O)c1cccc(C)c1,-16.3% (inactive),
CCc1nnc(SCc2c(F)cccc2Cl)c2cc3sccc3n12,4.75% (inactive),

Compound,"activity change, positive = activation",Potency
COc1ccc(NC(=O)C(=O)NCc2ccco2)cc1,-6.52% (inactive),
COc1ccc(OC)c(NC(=O)CSC2=Nc3ccccc3C3=NC(CC(=O)NCc4ccc(F)cc4)C(=O)N23)c1 (stereo not drawn),-6.91% (inactive),
Cc1cccc(NC(=O)c2cc(S(=O)(=O)N3CCC4(CC3)OCCO4)ccc2F)c1,-21% (inactive),
Cc1ccc(C)c(NC(=O)CSC2=Nc3ccccc3N=C(c3ccc(F)cc3)C2)c1,-7.52% (inactive),
COc1ccccc1CNS(=O)(=O)c1cc(Br)cc2c1N(C(C)=O)C(C)C2 (stereo not drawn),-8.34% (inactive),
CCOc1cc(-c2nnc(SCC(=O)NC3CCCC3)nc2-c2ccc(OC)c(OCC)c2)ccc1OC,-9.78% (inactive),
COc1ccccc1CNC(=O)NCc1noc2ccc(C)cc12,-12.8% (inactive),
CCN1CCN(c2cc(C)c3cc(NC(=O)c4cc(Cl)ccc4OC)ccc3n2)CC1,-33.9% (inactive),
CCOc1ccc(OCC)c(NC(=O)c2cc(C)nc3c2c(C)nn3-c2cccc(Cl)c2C)c1,8.2% (inactive),
CCCCNC(=O)CSc1nc2cc3c(cc2c(=O)n1CCCCCC(=O)NCc1ccc2c(c1)OCO2)OCO3,-3.01% (inactive),
Cc1cc(NC(=O)c2cccc(Cl)c2)ccc1-c1cc2ccccc2oc1=O,-17.4% (inactive),
Cc1cc(C)cc(NC(=O)CCS(=O)(=O)c2cc3c4c(c2)CCN4C(=O)CC3)c1,-5.47% (inactive),
CCOC(=O)c1ccc(-c2ccc(/C=C(\C#N)C(=O)Nc3ccc(OCC)cc3)o2)cc1,-9.53% (inactive),
CCOc1ccc(CNC(=O)c2cc(=O)[nH]c3ccc(S(=O)(=O)N4CCCCC4)cc23)cc1,-16.4% (inactive),
COc1ccc(Cn2cc(C(=O)c3ccc(C)cc3)c(=O)c3cc(OC)c(OC)cc32)cc1,-10.5% (inactive),
Cc1ccc(-n2nc(CO)c(C(=O)NCCc3ccccc3)n2)cc1,-11.8% (inactive),
O=c1cnc2cnc(Nc3ccccc3)nc2n1Cc1ccc(F)cc1,-5.91% [at 60.7 µM] (inactive),
CCC(=O)Nc1cccc(-c2nc3cc(C)ccc3o2)c1,-34% (inactive),
Fc1ccc(CSc2nc(NCc3ccccc3)c3ccccc3n2)cc1,-6.21% (inactive),
Cc1ccc(C(=O)Nc2ccc(C(=O)O)cc2)cc1S(=O)(=O)Nc1ccccc1,-5.39% (inactive),
COc1ccc(NC(=O)CSc2nnc(-c3nnn(-c4ccc(F)cc4)c3C)o2)cc1,-10.1% (inactive),
Cc1cc(C)cc(Nc2ncnc3onc(-c4ccc(F)cc4)c23)c1,18.6% (inactive),
COc1ccccc1NC(=O)c1cc(C2CC2)nc2c1c(C)nn2-c1ccc(C)cc1,-7.45% (inactive),
COc1ccc(C(=O)Nc2cccc(C(=O)OCc3cc(=O)n4c5c(sc4n3)CCCC5)c2)cc1,-92.1% (inactive),
